Among the data in PubChem BioAssay (NCATS) are activity, percent of control values, retold here.

Several values for one entry are separate records, joined by “and”; a condition that tells them apart may be missing. Equal entries are not always repeated.

The nature of the assay: qHTS profiling for inhibitors of Plasmodium falciparum (DD2) proliferation (AID 743323). The settings on record: lower = more inhibition; at 28.7 µM (top of the series). The source says: Plasmodium falciparum is a virulent malarial parasite that kills 1-2 million people worldwide each year. Transmitted by mosquitoes, the sporozoite form of the parasite enters the blood stream to infect hepatocytes, where they become merozoites that infect red blood cells (erythrocytes). Within erythrocytes, merozoites begin a […] cycle of growth and division, after which the parasite is released to infect new red blood cells. Gametocytes, which form within erythrocytes as well, circulate in the bloodstream and are ingested by the mosquito, thereby completing the life cycle. To profile malarial isolates for differential chemical responses and to identify inhibitors of malarial growth, an assay that measures P. falciparum growth and replication within erythrocytes was employed. This assay uses a DNA binding fluorescent dye (SYBR Green) to detect parasite DNA following cell lysis. Because mature erythrocytes lack DNA, only Plasmodium-derived DNA is detected.
The SYBR Green viability assay was adapted from a method described previously (Plouffe et al., 2008). For screening 3 ul culture medium was dispensed into 1536 well black clear bottom plates (Aurora Biotechnologies) using a Multidrop Combi (Thermo Fisher Scientific Inc.), 23 nL compounds in DMSO were added by a pin tool (Kalypsys), and 5 ul of erythrocytes infected with P. falciparum (0.3% parasitemia, 2.5% hematocrit final concentration) were added. The plates were incubated at 37 C in a humidified incubator in 5% CO2 for 72 h, and 2 ul lysis buffer (20 mM Tris HCl, 10 mM EDTA, 0.16% saponin, […]% triton X, 10X SYBR Green I supplied as 10,000X […] by Invitrogen) was added to each well. The plates were mixed for 25 sec with gentle shaking and incubated overnight at room temperature in the dark. The following morning, fluorescence intensity at 485(14) nm excitation and 535(25) nm emission wavelengths was measured on an EnVision (Perkin Elmer) plate reader. Plate reads were normalized relative to the control inhibitor (0.29 uM artemisinin) and vehicle (DMSO) wells present on each plate and then corrected by an algorithm using vehicle-only control plates at the beginning and end of the compound plate stack.
Background: qHTS replaces the single test concentration by a dilution series.
In the case of `CS(=O)c1ccc(-c2nc(-c3ccc(F)cc3)c(-c3ccncc3)[nH]2)cc1` (configuration not stated), the activity, percent of control is 56.4%.

With `CC(O)(CS(=O)(=O)c1ccc(F)cc1)C(=O)Nc1ccc(C#N)c(C(F)(F)F)c1` (configuration not stated), the activity, percent of control was determined as 89.3%.

Regarding `Cc1sc2c(c1C)C(c1ccc(Cl)cc1)=N[C@@H](CC(=O)OC(C)(C)C)c1nnc(C)n1-2`, the activity, percent of control is 14.6%.

As for `C[C@@H]1[C@@H](CC(C[C@H]2O[C@@H]3O[C@]4(C)CC[C@@H]5[C@H](C)CC[C@@H]([C@H]2C)[C@@]35OO4)C[S+](=O)([O-])c2ccc(COC(=O)N(C)C)cc2)O[C@@H]2O[C@]3(C)CC[C@H]4[C@H](C)CC[C@@H]1[C@@]24OO3` (some centres not stated), the activity, percent of control was -0.0428%.

For `Cn1c(CCCC(=O)O)nc2cc(N(CCCl)CCCl)ccc21`, the activity, percent of control was 105%.

Take `COc1ccc(C(=O)c2c(C)n(CCN3CCOCC3)c3ccccc23)cc1`: the activity, percent of control is 102%.

With `CCCCC/C=C\C/C=C\C/C=C\C/C=C\CCCC(=O)NC1CC1`, the activity, percent of control came to 5.26%.

Regarding `C[C@]12CCC(=O)C(O)=C1CC[C@@H]1[C@@H]2CC[C@]2(C)C(=O)CC[C@@H]12`, the activity, percent of control was 71.8%.

On to `O=C(O)C(=O)c1cn(Cc2ccccc2)c2ccc(-c3ccc(OC(F)(F)F)cc3)cc12`, for which the activity, percent of control was found to be 90.7%.

Take `COc1cc([C@@H]2c3cc4c(cc3[C@H](O)[C@H]3COC(=O)[C@H]23)OCO4)cc(OC)c1OC`: the activity, percent of control is 62.7% and 121%.

For `COC1(CS(=O)c2ccccc2)CCN(CCc2c[nH]c3ccc(F)cc23)CC1` (configuration not stated), the activity, percent of control stood at 44.5%.

Turning to `C[C@@H]1[C@@H](C(=O)C[C@H]2O[C@@H]3O[C@]4(C)CC[C@@H]5[C@H](C)CC[C@@H]([C@H]2C)[C@@]35OO4)O[C@@H]2O[C@]3(C)CC[C@H]4[C@H](C)CC[C@@H]1[C@@]24OO3`, the activity, percent of control was -0.0237%.

As to `COC[C@H]1OC(=O)c2coc3c2[C@@]1(C)C1=C(C3=O)C2CCC(=O)[C@@]2(C)C[C@H]1OC(C)=O` (some centres not stated), the activity, percent of control turned out to be 57.9%.

Regarding `Oc1cn2c(n1)Nc1ccc(Cl)c(Cl)c1C2`, the activity, percent of control was 97.1%.

For the compound `CN(C)CCN(C)CCc1ccc(Cl)c(Cl)c1`, the activity, percent of control came out at 25%.

Take `C=C(C)[C@H]1Cc2c(ccc3c2O[C@@H]2COc4cc(OC)c(OC)cc4[C@@H]2C3=O)O1`: the activity, percent of control amounted to 97.6%.

Regarding `Oc1cc(Cl)ccc1Oc1ccc(Cl)cc1Cl`, the activity, percent of control amounted to 2.03%.

Regarding `CNC(=O)N1N=C(c2ccc(N)cc2)c2cc3c(cc2CC1C)OCO3` (configuration not stated), the activity, percent of control was 92.1%.

`CC1=C2C[C@@H]3[C@@H](CC=C4C[C@@H](O)CC[C@@]43C)[C@@H]2CC[C@]12O[C@H]1C[C@H](C)CN[C@H]1[C@H]2C`: the activity, percent of control stood at 39%.

With `Cc1cc(SCc2sc(-c3ccc(C(F)(F)F)c(F)c3)nc2C)ccc1OCC(=O)O`, the activity, percent of control amounted to 90.7%.

Regarding `CNC(=O)c1ccc(N2C(=S)N(c3ccc(C#N)c(C(F)(F)F)c3)C(=O)C23CCC3)cc1F`, the activity, percent of control came out at 76.1%.

On to `Cn1cc(C2=C(c3cn(C4CCN(Cc5ccccn5)CC4)c4ccccc34)C(=O)NC2=O)c2ccccc21`, for which the activity, percent of control came out at 70%.
